# Measured values published in PubChem BioAssay (NCATS).
# Inconclusive results are not listed. Values without a mark were called inactive. Calls come from the whole dose curve; as a rule, active = well fitted cell-killing curve with a large enough effect; inconclusive = small, poorly fitted or top-dose-only effect, or effect the other way; inactive = flat fitted curve, though single readings scatter.
# Test system: Tov-21-G
# Assay: Primary qHTS to identify gynecologic anti-cancer compounds using libraries of approved drugs and bioactive compounds (AID 1345084); note: nearly all actives have a fitted effect of over 55% in size
# Settings: Gynecologic cancer cell panel viability, ATPlite luminescence, 48 h; series mostly up to 57.5 µM; activity change, negative = cytotoxicity: at the top concentration
# Procedure, shortened: (§1)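 Cytotoxicity screen measuring ATP content by luciferase luminescence. Each compound is applied at five concentrations for 48 h at 37 C with 5% CO2.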
# % is set by controls: 0 for no effect and ±100 for the full control effect.
row,Compound,"activity change, negative = cytotoxicity"
1,CC(=O)[C@H]1CC[C@H]2[C@@H]3CC=C4C[C@@H](OS(=O)(=O)O)CC[C@]4(C)[C@H]3CC[C@]12C,10.1%
2,COc1cccc(N2CCN(C3=Nc4c(F)cccc4[C@H](CC(=O)O)N3c3cc(C(F)(F)F)ccc3OC)CC2)c1,8.59%
3,COc1ccc(-n2c(SCCCN3C(=O)c4cccc5cccc(c45)C3=O)nnc2-c2ccncc2)cc1,-24%
4,Cc1c(C2=CCN(C(=O)N(C)C(C)C)CC2)nnn1-c1cccnc1F,0.0143%
5,COc1cc(C(C)C)c(Oc2cnc(N)nc2N)cc1I,-6.47%
6,Cc1nc(C#Cc2ccnc(Cl)c2)c(C)n1-c1ccc(OC(F)(F)F)cc1,-5.82%
7,CC(O)C(C)n1ncn(-c2ccc(N3CCN(c4ccc(OCC5COC(Cn6cncn6)(c6ccc(Cl)cc6Cl)O5)cc4)CC3)cc2)c1=O (configuration not stated),-0.543%
8,O=C(NCCN1CCN(c2cccc3ccc(O)cc23)CC1)c1ccc(F)cc1,-1.04%
9,O=S(=O)(c1ccc(Cl)cc1)N1CCN(c2ccnc3cc(Cl)ccc23)CC1,4.08%
10,C=C(C(=O)OC)[C@@H]1CC=C2C=CC(=O)[C@H](C)[C@@]2(C)C1,-4.79%
11,Cc1ccc(-c2ncc[nH]2)cc1NC(=O)c1ccc(OCc2ccccn2)cc1,-0.493%
12,O=C(Nc1ccccc1C(=O)Nc1ccc(CCO)cc1)c1ccc([N+](=O)[O-])cc1,-7.58%
13,COc1cc(C(=O)NC(=S)Nc2cccc(NC(=O)c3ccccc3)c2)cc(OC)c1OC,5.37%
14,C=C(C(=O)O)[C@@H]1CC=C(CCC(C)=O)[C@@H](C)CC1,-1.1%
15,CC1(C)CCCC2(C)C1C(=O)C=C(C(=O)O)C2(O)C(=O)O (configuration not stated),-17%
16,C=C1C(=O)OC2CC3(C)C(O)C(=O)C=C(C)C3CC12 (configuration not stated),-29.7%
17,O=C(O)c1ccc(S(=O)(=O)N(Cc2ccc(OC(F)(F)F)cc2)c2ncc(C(F)(F)F)cc2Cl)cc1,9.04%
18,CCC(CC)(NC(=O)C(C)C)C(=O)N[C@@H](CCCN=C(N)N)C(=O)NC1(C(=O)NC(c2ccc(F)cc2)c2ccc(F)cc2)CCCC1,3.75%
19,C=C1CCC[C@]2(C)CC/C(=C(/CO)C(=O)OC)C[C@@H]12,5.87%
20,O=C(O)C1=CO[C@@H](O[C@@H]2O[C@H](CO)[C@@H](O)[C@H](O)[C@H]2O)[C@@H]2C(CO)=CC[C@H]12,1.43% [at 38.5 µM]
21,Cc1ccc(C2(C(=O)N3CCC(n4nc(-c5ccccc5)oc4=O)CC3)CC2)cc1,9.25%
22,COC1C(OC(=O)/C=C/C=C/C=C/C=C/C(=O)O)CCC2(CO2)C1C1(C)OC1CC=C(C)C (configuration not stated),-4.22% [at 25.3 µM]
23,CC(C)c1cc(-c2ccc(F)c3ccccc23)nc(N)n1,2.14%
24,COc1ccc(C#Cc2ccc(C(=O)N3CCC[C@@H](CO)C3)cc2)cc1,-0.0207%
25,COc1ccc(OC)c(-c2ccc(NC(=O)c3ccncc3F)cc2)c1,-4.67%
26,O=c1cc(NCCCN[C@@H]2CCOc3c(Br)cc(Br)cc32)[nH]c2ccsc12,24.3%
27,O=C1COC2(CCN(S(=O)(=O)c3ccc(-c4ccc5cccnc5c4)cc3)CC2)CN1C1CC1,-3.08%

# Test system: Tov112D
# Assay: as above
# Settings: Gynecologic cancer cell panel viability, ATPlite luminescence, 48 h; series mostly up to 57.5 µM; activity change, negative = cytotoxicity: at the top concentration
# Procedure, shortened: as §1
row,Compound,"activity change, negative = cytotoxicity"
1,CC(C)C[C@H](CO)Nc1nc(S[C@@H](C)c2ccccc2)nc2nc(N)sc12,-2.75%
2,CCN(CC)C(=O)C(c1ccccc1)N1CCN(c2ccc(NC(=O)c3ccccc3-c3cccnc3)cc2F)CC1 (configuration not stated),10.4%
3,Cc1cn2cc(C(=O)N(C)CCO)cc(NC3CCOc4cccc(C)c43)c2n1 (configuration not stated),-9.9%
4,O=C(NC[C@H]1CN(c2ccc(N3CCOCC3=O)cc2)C(=O)O1)c1ccc(Cl)s1,-2.41%
5,Cc1cc2c(N3CCCC3)nc(N3CCCC3)nc2n1C,-2.85%
6,CC(=O)c1ccc2c(c1)[C@H](NC(=O)c1ccc(F)c(Cl)c1)[C@H](O)C(C)(C)O2,-2.99%
7,COc1cc2ncnc(Nc3ccc(F)c(Cl)c3)c2cc1O,2.85%
8,O=C(Nc1ccccc1)N1CCC(Cc2cnc3ccccc3c2)CC1,-1.53%
9,CCC(C)C(=O)OC1C(C)C2(O)C(C=C(CO)CC3(O)C(=O)C(C)=CC32)C2C(C)(C)C12OC(=O)C(C)C (configuration not stated),13.8% [at 25.3 µM]
10,Cn1cc(C2=C(c3coc4ccccc34)C(=O)NC2=O)c2cc(Br)ccc21,18.1%
11,CC1=C(C(=O)Nc2cc(Cl)ccc2Cl)C(c2ccco2)C2=C(CCCC2=O)N1 (configuration not stated),-10.3%
12,CC(=O)OC1C(OC(=O)c2ccccc2)C2C(C)(C)CCC(OC(C)=O)C2(C)C23CCC(C)(C2)C(=O)CC13 (configuration not stated),1.13% [at 25.3 µM]
13,CC(CCC1(O)OC2CC3C4CC=C5C[C@@H](O[C@@H]6O[C@H](CO)[C@@H](O[C@@H]7O[C@@H](C)[C@H](O)[C@@H](O)[C@H]7O)[C@H](O)[C@H]6O[C@@H]6O[C@@H](C)[C@H](O)[C@@H](O)[C@H]6O)CC[C@]5(C)C4CC[C@]3(C)[C@@]2(O)[C@@H]1C)CO[C@@H]1O[C@H](CO)[C@@H](O)[C@H](O)[C@H]1O (some centres not stated),-0.117% [at 11.6 µM]
14,CC(=O)[C@H]1CC[C@H]2[C@@H]3CC=C4C[C@@H](OS(=O)(=O)O)CC[C@]4(C)[C@H]3CC[C@]12C,-1.32%
15,COc1cccc(N2CCN(C3=Nc4c(F)cccc4[C@H](CC(=O)O)N3c3cc(C(F)(F)F)ccc3OC)CC2)c1,8.57%
16,COc1ccc(-n2c(SCCCN3C(=O)c4cccc5cccc(c45)C3=O)nnc2-c2ccncc2)cc1,12%
17,Cc1c(C2=CCN(C(=O)N(C)C(C)C)CC2)nnn1-c1cccnc1F,19.2%
18,COc1cc(C(C)C)c(Oc2cnc(N)nc2N)cc1I,1.98%
19,Cc1nc(C#Cc2ccnc(Cl)c2)c(C)n1-c1ccc(OC(F)(F)F)cc1,-1.6%
20,CC(O)C(C)n1ncn(-c2ccc(N3CCN(c4ccc(OCC5COC(Cn6cncn6)(c6ccc(Cl)cc6Cl)O5)cc4)CC3)cc2)c1=O (configuration not stated),6.21%

row,Compound,"activity change, negative = cytotoxicity"
1,O=C(NCCN1CCN(c2cccc3ccc(O)cc23)CC1)c1ccc(F)cc1,3.21%
2,O=S(=O)(c1ccc(Cl)cc1)N1CCN(c2ccnc3cc(Cl)ccc23)CC1,-3.05%
3,C=C(C(=O)OC)[C@@H]1CC=C2C=CC(=O)[C@H](C)[C@@]2(C)C1,-0.617%
4,Cc1ccc(-c2ncc[nH]2)cc1NC(=O)c1ccc(OCc2ccccn2)cc1,23%
5,O=C(Nc1ccccc1C(=O)Nc1ccc(CCO)cc1)c1ccc([N+](=O)[O-])cc1,2.32%
6,COc1cc(C(=O)NC(=S)Nc2cccc(NC(=O)c3ccccc3)c2)cc(OC)c1OC,-0.648%
7,C=C(C(=O)O)[C@@H]1CC=C(CCC(C)=O)[C@@H](C)CC1,-2.08%
8,CC1(C)CCCC2(C)C1C(=O)C=C(C(=O)O)C2(O)C(=O)O (configuration not stated),-4.51%
9,C=C1C(=O)OC2CC3(C)C(O)C(=O)C=C(C)C3CC12 (configuration not stated),9.07%
10,O=C(O)c1ccc(S(=O)(=O)N(Cc2ccc(OC(F)(F)F)cc2)c2ncc(C(F)(F)F)cc2Cl)cc1,5.9%
11,CCC(CC)(NC(=O)C(C)C)C(=O)N[C@@H](CCCN=C(N)N)C(=O)NC1(C(=O)NC(c2ccc(F)cc2)c2ccc(F)cc2)CCCC1,15.2%
12,C=C1CCC[C@]2(C)CC/C(=C(/CO)C(=O)OC)C[C@@H]12,3.59%
13,O=C(O)C1=CO[C@@H](O[C@@H]2O[C@H](CO)[C@@H](O)[C@H](O)[C@H]2O)[C@@H]2C(CO)=CC[C@H]12,-0.822% [at 38.5 µM]
14,Cc1ccc(C2(C(=O)N3CCC(n4nc(-c5ccccc5)oc4=O)CC3)CC2)cc1,0.0549%
15,COC1C(OC(=O)/C=C/C=C/C=C/C=C/C(=O)O)CCC2(CO2)C1C1(C)OC1CC=C(C)C (configuration not stated),4.29% [at 25.3 µM]
16,CC(C)c1cc(-c2ccc(F)c3ccccc23)nc(N)n1,4.89%
17,COc1ccc(C#Cc2ccc(C(=O)N3CCC[C@@H](CO)C3)cc2)cc1,-0.32%
18,COc1ccc(OC)c(-c2ccc(NC(=O)c3ccncc3F)cc2)c1,-1.62%
19,O=c1cc(NCCCN[C@@H]2CCOc3c(Br)cc(Br)cc32)[nH]c2ccsc12,17.4%
20,O=C1COC2(CCN(S(=O)(=O)c3ccc(-c4ccc5cccnc5c4)cc3)CC2)CN1C1CC1,-8.52%
